# Screening data deposited in PubChem by National Center for Advancing Translational Sciences (NCATS).
# Compounds with a hit are over-represented: about 2.4% of the library has one in this group of screens.
# ClpP mod – qHTS Assay for Activators of ClpP | ATP-dependent Clp protease proteolytic subunit (Bacillus subtilis (strain 168)), P80244 | purified B. subtilis ClpP, FRET peptide cleavage, 20 min | AID 651965, 2013 | Potency, µM (top dose mostly 57.5 µM), for the others: at the highest dose activity change, negative = active | actives 1.9% (n = 340,000); active means well fitted falling curve with a large enough effect; inconclusive means small, poorly fitted or top-dose-only effect; inactive means no such curve, though single readings can be large or run the other way; further: the source files actives as falling curves though it sought activators and does not explain the sign; nearly all actives have a fitted effect of over 65% in size
# Target sequence (P80244 whole entry, looked up): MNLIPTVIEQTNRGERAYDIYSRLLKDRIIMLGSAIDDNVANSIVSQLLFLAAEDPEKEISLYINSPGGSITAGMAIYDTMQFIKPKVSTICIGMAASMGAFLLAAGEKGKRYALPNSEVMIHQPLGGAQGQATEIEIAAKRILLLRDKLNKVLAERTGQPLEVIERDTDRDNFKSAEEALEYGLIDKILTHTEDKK
#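 ClpP 10 microg/mL final, pH 8 Tris/KCl buffer with BSA, glycerol, Tween-20; compound pinned in; FRET-FV substrate; RT 20 min; Ex320/Em430; ΔFRET vs ADEP 5.8 microM, DMSO, no enzyme.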
# PTAP TSG101 blk – blocks PTAP/TSG101 interaction to inhibit HIV-1 budding. Q99816. Fluorescence polarization, FITC-PTAP peptide / Tsg101 binding. Potency, µM (series often up to 115 µM), for inactives: at the top dose activity change, negative = inhibition, usual class: inhibitors. 340,000 tested, under 10 active. AID 493005; active means well fitted inhibition curve with a large enough effect in the main read-out, with a control signal flat, not every such curve was filed as active; inconclusive means small, poorly fitted or top-dose-only effect, or effect the other way, or a change in a side signal; inactive means no such curve, though single readings can be large or run the other way; further: % of control where 0% means no effect
# Target sequence (Q99816 whole entry, looked up): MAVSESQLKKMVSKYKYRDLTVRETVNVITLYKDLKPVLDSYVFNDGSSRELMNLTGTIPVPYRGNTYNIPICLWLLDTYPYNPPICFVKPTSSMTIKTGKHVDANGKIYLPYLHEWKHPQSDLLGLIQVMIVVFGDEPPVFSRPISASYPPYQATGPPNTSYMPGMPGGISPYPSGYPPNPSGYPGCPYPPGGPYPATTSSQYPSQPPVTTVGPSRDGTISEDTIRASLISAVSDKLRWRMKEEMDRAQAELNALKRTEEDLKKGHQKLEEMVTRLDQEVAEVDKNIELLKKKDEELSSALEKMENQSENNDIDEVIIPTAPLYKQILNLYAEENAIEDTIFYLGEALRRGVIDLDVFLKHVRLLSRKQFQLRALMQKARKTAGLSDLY
#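 Fluorescence polarization binding of Tsg101 binding domain (10 uM final) to FITC-labeled PTAP peptide (50 nM final) in HEPES pH 7.5 buffer with NaCl, Tween 20, EDTA, TCEP. Compounds added before peptide; binding 20 min at RT.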
# Rango dissoc inh – inhibition of RanGTP-driven Rango-importin beta dissociation | actives 0.071% (n = 340,000) | Potency, µM (highest dose often 46.1 µM), for the others: at the top dose activity change, negative = inhibition | O95149+P62826 | Biochemical FRET Rango-importin beta, RanGTP-induced dissociation | AID 540253; calls by dose curve; further: % of control where 0% means no effect; nearly all actives have a fitted effect of over 45% in size
#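 Two FRET readings bracket the reaction: one 5 min after compound meets Rango–importin beta, another 45 min after RanGTP-RCC1 (0.6 uM Ran, 0.2 uM RCC1, 2 mM GTP) is added. Only the second defines inhibition.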
# ALOX12 inh – inhibitors of human 12S-lipoxygenase ALOX12. AID 1671190. P18054. purified 12hLO, xylenol orange hydroperoxide absorbance. Potency, µM (top dose mostly 108 µM), for inactives: top-dose activity change, negative = inhibition, hits mostly inhibitors. actives 1.1% (n = 580,000); further: on the % scale 0 is the no-effect control and ±100 the full control effect
#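 Purified human 12hLO at 150 nM in 25 mM Hepes, 0.01% Triton X-100, pH 7.0, preincubated 15 min at room temperature with compound. Reaction started with 40 uM arachidonic acid, 30 min at room temperature. Hydroperoxide measured by Fe-xylenol orange, 573/405 nm absorbance ratio.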
# TDP1 block – inhibitors of human tyrosyl-DNA phosphodiesterase TDP1. Q9NUW8. recombinant TDP1, AlphaScreen DNA substrate cleavage. Potency, µM (top dose mostly 130 µM), without a hit: top-dose activity change, negative = inhibition, hits mostly inhibitors. actives 0.28% (n = 350,000). AID 485290; further: on the % scale 0 is the no-effect control and ±100 the full control effect; nearly all actives have a fitted effect of over 40% in size
#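 Tdp1 1 nM final; 15 min RT w/ cpd; substrate 15 nM, 5 min; beads 10 ug/ml, 10 min; AlphaScreen read. Neg ctrl: no enzyme.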
# Rango complex inh – Rango-importin beta binding inhibition; Q14974; Rango CFP/YFP FRET sensor + importin beta, 45 min; Potency, µM (series often up to 92.2 µM), for inactives: top-dose inhibition of complex formation; actives 0.031% (n = 340,000); AID 540263; calls by dose curve;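 further: 0% = DMSO wells and 100% = buffer wells lacking importin beta; nearly all actives have a fitted effect of over 15% in size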
#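 FRET biosensor (snurportin 1 IBB flanked by EYFP and cerulean), 50 nM, with compound 5 min, then 0.125 microM importin beta in PBS, 1 mM DTT, 0.02% Tween-20, 0.1% BSA. CFP/YFP ratio read after 45 min at room temperature; pre-read flags interference.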
# Starred values were filed as active, the others as inactive; ? = inconclusive; nt = no result given; ! = not confirmed by another sample; [ ] = dose if it differs, or a comment. Unless noted, the call rests on the fitted dose curve; in most records, active means well fitted curve in the direction sought with a large enough effect; inconclusive means small, poorly fitted or top-dose-only effect, or another doubt; inactive means no such curve, though single readings can be large; an effect the other way counts as inactive or inconclusive. Potency means the concentration at half of the fitted maximal effect.
SMILES,ClpP mod,PTAP TSG101 blk,Rango dissoc inh,ALOX12 inh,TDP1 block,Rango complex inh
CCOP(=O)(Nc1cccc2oc(=O)c3ccccc3c12)OCC,11.2µM*,-9.2%,-1.3%,1.7%,nt,-4.4%
Cc1cccc(N2CCN(C(=S)NCCc3ccccc3)CC2)c1C,-0.7%,-3.6%,6.8%,?,0.6%,0.7%
CCOc1cc(CNc2ncc(-c3ccc(OC)cc3)n2C)ccc1O,-6.1%,-0.7%,4.5%,1µM*,9.5%,0.3%
Cc1cccc(OCC(=O)Nc2nc(-c3ccncc3)cs2)c1,-0.1%,0.2%,5.0%,255.5%,-2.5%,4.7%
O=Cc1cn(-c2ccccc2)nc1-c1cc2c(ccc3ccccc32)oc1=O,5.62µM*,-0.2%,-16.8%,179.2%,-3.6%,-2.3%
CCC1(C)CC(C(N)=S)CCO1 (stereo not drawn),1.0%,2.3%,-1.3%,8.91µM*,-7.0%,-4.7%
CCOc1ccc2oc(-c3ccccc3)c(C(=O)N3CCN(CCO)CC3)c2c1,14.1µM*,1.3%,-4.7%,-2.5%,2.3%,-1.1%
COc1ccc(N2CCN(C(=O)CCc3ccccc3OC)CC2)cc1,0.3%,-2.0%,-4.7%,0.0%,nt,4.0%
O=C(COc1ccccc1)NC(=S)Nc1cccc2c(O)cccc12,6.8%,nt,nt,44.7µM*,nt,nt
CC(=O)C1=C(C)N(Cc2ccc(Cl)cc2)C(=S)NC1c1cccc(Br)c1 (stereo not drawn),nt,nt,nt,39.8µM*,nt,nt
Cc1cc(C)c(NC(=S)N(CCN(C)C)C(C)c2cccnc2)c(C)c1 (stereo not drawn),15.8µM*,1.9%,5.1%,0.0%,0.0%,3.7%
Cc1ccc(CNC(=O)CCc2nc(C3CCCN3C(=O)c3ccccc3)no2)o1 (stereo not drawn),nt,nt,nt,31.9%,nt,nt
CN(C)c1ccc(NC(=O)c2ccc(N)cc2)cc1,nt,nt,nt,3.9%,nt,nt
CCCCn1nnc(NC(=O)c2cc3ccccc3cc2OC)n1,nt,nt,nt,-10.6%,nt,nt
CCOc1cccc(NC(=O)/C(C#N)=C/c2cccnc2)c1,-0.3%,-5.6%,1.2%,-4.3%,nt,-0.1%
CCCCN(C(=O)C1CC(=O)N(CCc2ccc(OC)c(OC)c2)C1)c1c(N)n(CCCC)c(=O)[nH]c1=O (stereo not drawn),nt,-13.1%,?,-18.3%,1.0%,0.2%
O=C(Nc1ccc2[nH]c(=S)sc2c1)c1ccccc1,nt,-0.8%,-12.3%,?,9.3%,-2.5%
O=C(CSc1nc2ccccc2s1)N1N=C(c2cccs2)CC1c1ccc(F)cc1 (stereo not drawn),28.2µM*,-0.8%,27.6%,-14.7%,2.6%,-4.2%
O=C(O)CCC(=O)N1N=C(c2cccs2)CC1c1cn(-c2ccccc2)nc1-c1ccccc1 (stereo not drawn),14.1µM*,-5.5%,?,3.3%,3.3%,-1.8%
Cc1ccc(C)n1C1C(=O)N(C)c2ccccc21 (stereo not drawn),nt,nt,nt,-69.4%,nt,nt
COc1ccc(C2=Nc3ccccc3N(C(=O)c3ccc4c(c3)OCO4)C2C(=O)NCc2ccccc2)cc1 (stereo not drawn),4.7%,nt,nt,-23.2%,nt,nt
Cc1ccc(Cl)cc1NC(=O)N1CCCC1c1ccco1 (stereo not drawn),nt,nt,nt,15.8%,nt,nt
O=C(O)C/C(=C\c1ccc2c(c1)OCO2)c1nc2ccccc2s1,-5.3%,-6.8%,-21.4%,4.7%,nt,-3.1%
c1ccc2c(Nc3ccc4[nH]ncc4c3)ncnc2c1,nt,nt,nt,2.0%,nt,nt
O=C(N/N=C/c1cccc(C(F)(F)F)c1)c1cc2c(s1)-c1ccccc1CC2,?,-3.5%,-13.5%,17.2%,2.8%,0.5%
SMILES,ClpP mod,PTAP TSG101 blk,Rango dissoc inh,ALOX12 inh,TDP1 block,Rango complex inh
Cc1nc(CCNC(=O)Cc2ccsc2)no1,nt,nt,nt,35.5µM*,nt,nt
CC(=O)C1=C(O)C(=CC=Cc2ccccc2)OC1=O,-27.4%,nt,nt,15.8µM*,nt,nt
CC(=O)c1c(N2CCN(c3ccc(F)cc3)CC2)nc(=S)n(Cc2ccccc2)c1C,25.1µM*,-3.2%,-7.8%,?,3.8%,-3.3%
COc1cc2nc(-c3cc(F)ccc3O)nc(N[C@@H]3CNC[C@@H]3C(C)(C)O)c2cc1OC,nt,nt,nt,2.43µM*,nt,nt
CC(C)(C)c1cc(NC(=O)CSc2nnc(N)s2)n(-c2ccccc2)n1,28.2µM*,-3.1%,0.5%,20.5%,0.0%,2.1%
COc1ccc(C(=O)N2[C@@H]3CC[C@H]2CC(NC(=O)c2ccncc2)C3)cc1 (stereo partly drawn),nt,nt,nt,43.3%,nt,nt
c1cc(-c2nnc([C@H]3CCN(Cc4ncc[nH]4)C3)o2)ccn1,nt,nt,nt,87.4%[176 µM],nt,nt
Cc1nn(C)c(C)c1-c1c(C#N)c(N)nc2c1CCCCCC2,1.26µM*,-1.0%,0.5%,3.9%,-1.0%,2.6%
O=C(C1CCCC1)N1CCn2c(nn(-c3ccc([N+](=O)[O-])cc3)c2=O)C1,nt,nt,nt,20.0%,nt,nt
O=C1c2cccc3cccc(c23)C(=O)N1c1nncs1,15.8µM*,-3.4%,-10.2%,36.6%,5.1%,7.8%
Cc1ccc(NC(=S)N/C(=N/S(=O)(=O)c2ccccc2)c2ccccc2)cc1,-1.1%,-0.1%,-25.2%,35.5µM*!,1.0%,0.2%
COc1ccc(C2C(C#N)=C(N)OC3=C2C(=O)CC(C)(C)C3)c2ccccc12 (stereo not drawn),nt,nt,nt,7.94µM*,nt,nt
CC1CCC2(CC1)NC(=O)N(CC(=O)c1ccc[nH]1)C2=O (stereo not drawn),28.2µM*,-4.5%,-10.6%,6.4%,4.5%,0.8%
CCN1CCN(C(=O)Nc2cccc3ccccc23)CC1,11.2µM*,-4.0%,-2.5%,0.0%,0.5%,-2.9%
FC(F)(F)c1nc(-c2cccs2)ncc1-c1nnnn1-c1ccc(Cl)cc1,35.5µM*,-5.9%,-8.1%,0.0%,3.5%,-1.4%
Cc1cc(Oc2ccc(CN)cc2)nc2ccccc12,nt,nt,nt,6.0%[12.5 µM],nt,nt
CC1=C(C(=O)N2CCOCC2)C(c2ccc(-c3ccccc3)cc2)NC(=S)N1 (stereo not drawn),28.2µM*,1.6%,-12.1%,?,3.0%,-1.2%
CCOc1ccccc1C(=O)NCc1nnc2ccc(-c3ccccc3)nn12,nt,nt,nt,27.4%,nt,nt
CCOC(=O)c1cc(CC)sc1NC(=O)c1cc(OCC)c(OCC)c(OCC)c1,-19.6%,-2.9%,1.7%,-1.7%,-3.8%,1.7%
CCN(CC(=O)NC(C)(C)C)Cc1nc(-c2ccccc2)oc1C,nt,nt,nt,-12.0%,nt,nt
